Results published in PubChem BioAssay (Tox21).
“And” between values parts separate entries of the source, which are not always exact repeats. Identical values can stand only once. Results filed as inconclusive are left out. Where a structure was tested more than once in an assay, its records may differ in their call. The source made the active and inactive calls. Unless noted, calls come from the whole dose curve; as a rule, active = well fitted curve in the direction sought with a large enough effect in the repeat runs; inconclusive = weak or mixed curves; inactive = no such curve, though single readings can be large; an effect the other way counts as inactive or inconclusive.

Assays:
[1] = qHTS assay to identify small molecule antagonists of the vitamin D receptor (VDR) signaling pathway - cell viability counter screen (AID 743225); note: nearly all actives have a fitted effect of over 50% in size
Method in brief: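 Cells (VDR-UAS-bla HEK 293T) are plated, rested 4 h at 37C, dosed with compound and 3 nM final 1-alpha,25-dihydroxy vitamin D3, and incubated 16 h. Viability is taken from CellTiter-Glo luminescence in the reporter wells.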

[2] = qHTS assay to identify small molecule agonists of the NFkB signaling pathway (AID 1159509; active = well fitted curve in the direction sought with a large enough effect in the signal ratio in the repeat runs, not every such curve was filed as active; the % refers to the signal ratio)
Method in brief: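 NFkB-bla ME-180 cells carry a beta-lactamase reporter under an NF-kB response element. They were plated overnight, then exposed to compounds for 5 h at 37 C. Read-out is LiveBLAzer FRET after 1.5 hr at room temperature (405 nm excitation; 460/530 nm emission).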

[3] = qHTS assay to identify small molecule agonists of the NFkB signaling pathway - cell viability counter screen (AID 1159515; calls by dose curve; note: nearly all actives have a fitted effect of over 55% in size)
Method in brief: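 NFkB-bla ME-180 cells, 2,000/well, were plated overnight at 37 C, 5% CO2, then exposed to compounds in DMSO for 5 hr. After the bla FRET read, CellTiter-Glo was added to the same wells; luminescence was read after 30 min at room temperature.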

[4] = qHTS assay to identify small molecule agonists of the endoplasmic reticulum stress response signaling pathway - cell viability counter screen (AID 1159517; calls by dose curve; note: nearly all actives have a fitted effect of over 50% in size)
Method in brief: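 ESRE-bla HeLa cells, 1,500 per well, seeded overnight then treated with compounds for 5 hr at 37 C. After the beta-lactamase read, viability in the same wells is measured by CellTiter-Glo luminescence after 30 min at room temperature.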

[5] = qHTS assay to identify small molecule antagonists of the retinoid-related orphan receptor gamma (ROR-gamma) signaling pathway - cell viability counter screen (AID 1159520); note: nearly all actives have a fitted effect of over 50% in size
Method in brief: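 Tet-on ROR gamma CHO cells were given compounds for 2 hr, then doxycycline hyclate at 1 uM final, and incubated 16 hr at 37 C. Viability was measured as ATP content by CellTiter-Glo luminescence.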

[6] = qHTS assay to identify small molecule agonists of the AP-1 signaling pathway - cell viability counter screen (AID 1159525; calls by dose curve; note: nearly all actives have a fitted effect of over 55% in size)
Method in brief: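 AP-1-bla ME-180 cells in Opti-MEM with 0.5% dialyzed FBS, compound exposure 5 h at 37 C in 15-point titration. Viability read in the same wells as ATP content by CellTiter-Glo luminescence, normalised to tetra-n-octylammonium bromide and DMSO controls.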

[7] = qHTS assay to identify small molecule agonists of the AP-1 signaling pathway (AID 1159526; calls by dose curve)
[8] = qHTS assay to identify small molecule agonists of the RXR signaling pathway - cell viability counter screen (AID 1159529); note: nearly all actives have a fitted effect of over 50% in size
Method in brief: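 Cell viability is measured by CellTiter-Glo luminescence, 30 min at room temperature, in wells already read for beta-lactamase. Engineered HEK 293T cells (RXR-alpha-UAS-bla) are dosed 16 hr at 37 C. Tetraoctyl ammonium bromide serves as positive control.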

[9] = qHTS assay to identify small molecule antagonists of the retinoid acid receptor (RAR) signaling pathway - cell viability counter screen (AID 1159551); note: nearly all actives have a fitted effect of over 35% in size
Method in brief: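 C3RL4 cells were seeded overnight at 37 C, then treated with compounds plus 1 uM (final) retinol for 6 h at 37 C. Viability was read as ATP by CellTiter-Glo luminescence after 30 min at room temperature.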

[10] = qHTS assay to identify small molecule antagonists of the estrogen related receptor (ERR) signaling pathway from Tox21 library - cell viability counter screen (AID 1224834); note: nearly all actives have a fitted effect of over 30% in size
Method in brief: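 ERR reporter cells were plated 6 h before compound addition, then exposed to test compounds in DMSO for 17.5 h at 37 C. Viability was read as CellTiter-Fluor fluorescence after a 30-minute incubation at 37 C.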

[11] = qHTS assay to identify small molecule agonists of the constitutive androstane receptor (CAR) signaling pathway - cell viability counter screen (AID 1224836); note: nearly all actives have a fitted effect of over 45% in size
Method in brief: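 Counter screen multiplexed with the CAR reporter readout: HepG2 cells co-transfected with hCAR and the CYP2B6-2.2kb construct receive a 15-concentration compound series and 0.75 uM PK11195 (final), then CellTiter-Fluor fluorescence is read after 23 h.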

[12] = qHTS assay to identify small molecule antagonists of the constitutive androstane receptor (CAR) signaling pathway - cell viability counter screen (AID 1224837); note: nearly all actives have a fitted effect of over 45% in size
Method in brief: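 HepG2 cells stably expressing hCAR and a CYP2B6-2.2kb reporter were plated and pre-incubated 4 hr at 37 C/5% CO2, then given compounds at 15 concentrations plus 50 nM CITCO (final). After 23 hr, viability was read by CellTiter-Fluor fluorescence.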

[13] = molecular target: Nuclear receptor ROR-gamma (Homo sapiens) (UniProt P51449); assay: qHTS assay to identify small molecule antagonists of the retinoid-related orphan receptor gamma (ROR-gamma) signaling pathway (AID 1159521)
Method in brief: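 RORγ antagonism is scored from reduced reporter luminescence in Tet-on CHO cells. Induction used 1 uM final doxycycline hyclate for 16 h at 37 C, following a 2 h compound exposure.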

[14] = molecular target: Retinoic acid receptor RXR-alpha (Homo sapiens) (UniProt P19793); assay: qHTS assay to identify small molecule agonists of the RXR signaling pathway (AID 1159527; calls by dose curve; note: nearly all actives have a fitted effect of over 35% in size)
Method in brief: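 qHTS of the Tox21 10K library in GeneBLAzer RXR-alpha HEK 293T cells carrying a beta-lactamase reporter […]; 16 hr treatment, 9-cis retinoic acid as agonist control, FRET read-out.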

[15] = qHTS assay to identify small molecule antagonists of the retinoic acid receptor (RAR) signaling pathway (AID 1159552; note: nearly all actives have a fitted effect of over 50% in size)
Method in brief: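 Quantitative HTS in C3RL4 RARE-luciferase reporter cells. Compounds were added with 1 uM (final) retinol; luminescence was read after 6 hr.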

[16] = molecular target: Luciferin 4-monooxygenase (Photinus pyralis) (UniProt P08659); assay: qHTS assay to identify small molecule inhibitors of firefly luciferase (AID 1224835); note: nearly all actives have a fitted effect of over 25% in size; note: potency is the fitted concentration of half-maximal effect
Method in brief: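 Biochemical qHTS: compounds run as interplate titrations against purified firefly enzyme, with D-luciferin and ATP each at its KM concentration. Light output recorded by CCD imaging.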

[17] = qHTS assay to identify small molecule agonists of the endoplasmic reticulum stress response signaling pathway (AID 1159516; active = well fitted activation curve with a large enough effect in the signal ratio in the repeat runs, not every such curve was filed as active; the % refers to the signal ratio)
Method in brief: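 CellSensor ESRE-bla HeLa cells, carrying a beta-lactamase reporter driven by the ER stress response element, were plated overnight and exposed to compounds for 5 hr at 37 C. Reporter activity was read as FRET substrate fluorescence after 2 hr at room temperature.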

[18] = qHTS assay to identify small molecule agonists of the retinoic acid receptor (RAR) signaling pathway (AID 1159553); settings: C3RL4 RARE luciferase reporter, agonist, 6 h; activation: at 73.3 µM (top of the series) unless noted
Method in brief: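 C3RL4 cells carrying a RARE luciferase reporter were plated overnight at 37 C, then exposed to compounds in DMSO for 6 hr at 37 C and 5% CO2. Luminescence was read 30 min after luciferase reagent addition at room temperature.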

Measured: Potency

Retinoic acid receptor RXR-alpha (Homo sapiens), sequence (P19793 whole entry, looked up): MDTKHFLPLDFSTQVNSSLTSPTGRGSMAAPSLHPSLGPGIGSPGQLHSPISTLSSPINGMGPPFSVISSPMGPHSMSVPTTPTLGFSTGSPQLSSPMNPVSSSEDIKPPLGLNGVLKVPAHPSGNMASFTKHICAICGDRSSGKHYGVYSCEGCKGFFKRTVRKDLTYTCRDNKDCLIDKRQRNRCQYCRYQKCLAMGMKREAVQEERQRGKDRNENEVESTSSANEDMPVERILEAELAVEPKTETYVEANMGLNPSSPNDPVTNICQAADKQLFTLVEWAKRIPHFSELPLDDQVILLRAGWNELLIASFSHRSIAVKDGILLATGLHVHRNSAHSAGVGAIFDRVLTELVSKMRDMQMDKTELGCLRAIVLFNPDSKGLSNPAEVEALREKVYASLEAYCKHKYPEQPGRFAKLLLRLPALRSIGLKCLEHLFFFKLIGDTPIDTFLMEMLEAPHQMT
Luciferin 4-monooxygenase (Photinus pyralis), sequence (P08659 whole entry, looked up): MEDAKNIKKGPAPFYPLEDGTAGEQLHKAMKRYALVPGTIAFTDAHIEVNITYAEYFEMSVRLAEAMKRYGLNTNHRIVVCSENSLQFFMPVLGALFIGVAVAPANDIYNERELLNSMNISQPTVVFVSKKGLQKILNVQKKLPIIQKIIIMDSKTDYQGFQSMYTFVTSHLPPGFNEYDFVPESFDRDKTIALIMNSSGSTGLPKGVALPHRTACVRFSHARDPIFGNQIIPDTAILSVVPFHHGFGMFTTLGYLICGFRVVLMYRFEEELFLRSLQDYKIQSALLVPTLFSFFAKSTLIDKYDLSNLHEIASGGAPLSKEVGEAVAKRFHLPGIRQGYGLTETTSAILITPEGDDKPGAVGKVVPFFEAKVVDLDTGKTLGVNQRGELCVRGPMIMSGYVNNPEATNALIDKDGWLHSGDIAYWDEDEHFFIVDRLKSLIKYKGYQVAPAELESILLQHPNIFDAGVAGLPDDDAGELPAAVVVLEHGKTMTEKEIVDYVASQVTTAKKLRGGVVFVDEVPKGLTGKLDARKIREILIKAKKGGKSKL

c1ccc2c(c1)oc1ccccc12
not listed: [13] | [14] | [15] | [16] | [17] | [18]
inactive: all other assays above

Cc1ccc(N)cc1Cl
inactive and 56.4 µM (active): [16]
not listed: [2] | [17] | [18]
inactive: all other assays above

CC(C)C1(C)N=C(c2nc3ccccc3cc2C(=O)O)NC1=O (centres undefined)
not listed: [2] | [9] | [11] | [17] | [18]
inactive: all other assays above

CCC(C)(CC)c1cc(NC(=O)c2c(OC)cccc2OC)on1
not listed: [2] | [9] | [10] | [11] | [13] | [14] | [18]
inactive: all other assays above

ClCc1cccnc1
not listed: [2] | [11] | [15] | [17] | [18]
inactive: all other assays above

ClCCBr
not listed: [2] | [15] | [18]
inactive: all other assays above

Cc1ccc([N+](=O)[O-])cc1C
not listed: [2] | [9] | [14] | [18]
inactive: all other assays above

CCN(CC)CCO
not listed: [2] | [14] | [15] | [18]
inactive: all other assays above

C=CCO
not listed: [2] | [9] | [13] | [15] | [18]
inactive: all other assays above

CCNc1nc(NC(C)C)nc(SC)n1
not listed: [2] | [9] | [15] | [18]
inactive: all other assays above

O=Cc1cccc(Oc2ccccc2)c1
not listed: [2] | [9]
inactive: all other assays above

CC(C)(C)OOC(C)(C)C
not listed: [2] | [11] | [15] | [18]
inactive: all other assays above

CCC[CH2][Sn]([Cl])([Cl])[Cl]
not listed: [2] | [15] | [18]
inactive: all other assays above

CC(Br)C(=O)O (centres undefined)
not listed: [2] | [11] | [18]
inactive: all other assays above

COC(=O)c1ccccc1C(=O)OC
not listed: [2] | [14]
inactive: all other assays above

Nc1ccccc1C(=O)O
not listed: [2] | [11] | [13] | [17]
inactive: all other assays above

C1CN2CCN1CC2
not listed: [2] | [9] | [14] | [18]
inactive: all other assays above

CC(C#N)CCC#N (centres undefined)
not listed: [2] | [18]
inactive: all other assays above

O=c1[nH]c(=O)[nH]c(=O)[nH]1
not listed: [2] | [9] | [17]
inactive: all other assays above
